# Experimental data from the supplement of paper PMC8728848.
# The sample as a whole holds a higher share of the strongest signals than the screen did.
# B1: Nictaba (Nicotiana tabacum), Q94EW1 (protein)
# chain: MQGQWIAARDLSITWVDNPQYWTWKTVDPNIEVAELRRVAWLDIYGKIETKNLIRKTSYAVYLVFKLTDNPRELERATASLRFVNEVAEGAGIEGTTVFISKKKKLPGELGRFPHLRSDGWLEIKLGEFFNNLGEDGEVEMRLMEINDKTWKSGIIVKGFDIRPN
# Experiments:
# Experiment in all cases: glycan array binding signal (z-score within array); higher = stronger binding
# Conditions in all cases: glycan notation: IUPAC condensed, linker removed
# [1] = target: Fuc(a1-2)Gal(b1-3)[Fuc(a1-4)]GlcNAc(b1-3)[Gal(b1-4)GlcNAc(b1-6)]Gal(b1-4)Glc
# How it was run: (§1)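 Glycan array binding is given as a within-array Z-score, which can be read as non-binding when negative. The arrays, 3228 of them, came from the Consortium for Functional Glycomics database and were retained only where the protein sequence was available. Z-scores were averaged across arrays of the same protein sequence at different concentrations or buffers and across linkers.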
# [2] = target: Fuc(a1-2)Gal(b1-4)Glc6S
# How it was run: as §1
# [3] = target: Fuc(a1-2)Gal(b1-4)GlcNAc(b1-3)Gal(b1-4)GlcNAc(b1-2)Man(a1-3)[Fuc(a1-2)Gal(b1-4)GlcNAc(b1-3)Gal(b1-4)GlcNAc(b1-2)Man(a1-6)]Man(b1-4)GlcNAc(b1-4)GlcNAc
# How it was run: as §1
# [4] = target: Fuc(a1-2)Gal(b1-4)[Fuc(a1-3)]GlcNAc(b1-2)Man(a1-3)[Fuc(a1-2)Gal(b1-4)[Fuc(a1-3)]GlcNAc(b1-2)Man(a1-6)]Man(b1-4)GlcNAc(b1-4)[Fuc(a1-6)]GlcNAc
# How it was run: as §1
# [5] = target: Fuc(a1-2)Gal6S(b1-3)GlcNAc6S
# How it was run: as §1
# [6] = target: Fuc(a1-2)Gal6S(b1-4)Glc6S
# How it was run: as §1
# [7] = target: Fuc(a1-2)[Gal(a1-3)]Gal(b1-3)GlcNAc(b1-2)Man(a1-3)[Fuc(a1-2)[Gal(a1-3)]Gal(b1-3)GlcNAc(b1-2)Man(a1-6)]Man(b1-4)GlcNAc(b1-4)[Fuc(a1-6)]GlcNAc
# How it was run: as §1
# [8] = target: Fuc(a1-2)[Gal(a1-3)]Gal(b1-4)GlcNAc(b1-3)GalNAc
# How it was run: as §1
# [9] = target: Fuc(a1-2)[GalNAc(a1-3)]Gal(b1-4)[Fuc(a1-3)]GlcNAc
# How it was run: as §1
# [10] = target: Fuc(a1-3)[Gal(b1-4)]GlcNAc(b1-2)Man(a1-3)[Fuc(a1-3)[Gal(b1-4)]GlcNAc(b1-2)Man(a1-6)]Man(b1-4)GlcNAc(b1-4)GlcNAc
# How it was run: as §1
# [11] = target: Fuc(a1-3)[Gal(b1-4)]GlcNAc(b1-6)[Neu5Ac(a2-3)Gal(b1-3)]GalNAc
# How it was run: as §1
# [12] = target: Gal(a1-2)Gal
# How it was run: as §1
# [13] = target: Gal(a1-3)Gal(b1-3)GlcNAc(b1-2)Man(a1-3)[Gal(a1-3)Gal(b1-3)GlcNAc(b1-2)Man(a1-6)]Man(b1-4)GlcNAc(b1-4)GlcNAc
# How it was run: as §1
# [14] = target: Gal(b1-3)Gal(b1-4)GlcNAc
# How it was run: as §1
# [15] = target: Gal(b1-3)[Fuc(a1-4)]GlcNAc
# How it was run: as §1
# [16] = target: Gal(b1-3)[Neu5Ac(a2-6)]GlcNAc
# How it was run: as §1
# [17] = target: Gal(b1-3)[Neu5Ac(b2-6)]GlcNAc
# How it was run: as §1
# [18] = target: Gal(b1-4)GlcNAc(b1-2)Man(a1-3)[Gal(b1-4)GlcNAc(b1-2)Man(a1-6)]Man(b1-4)GlcNAc(b1-4)GlcNAc
# How it was run: as §1
# [19] = target: Gal(b1-4)GlcNAc(b1-2)Man(a1-3)[Gal(b1-4)GlcNAc(b1-2)Man(a1-6)]Man(b1-4)GlcNAc(b1-4)[Fuc(a1-6)]GlcNAc
# How it was run: as §1
# [20] = target: Gal(b1-4)GlcNAc(b1-2)Man(a1-3)[Man(a1-6)]Man(b1-4)GlcNAc(b1-4)GlcNAc
# How it was run: as §1
# [21] = target: Gal3S(b1-4)GlcNAc6S
# How it was run: as §1
# [22] = target: Gal3S4S(b1-4)GlcNAc
# How it was run: as §1
# [23] = target: GalNAc3S(b1-4)[Fuc(a1-3)]GlcNAc
# How it was run: as §1
# [24] = target: Glc(a1-6)Glc(a1-6)Glc
# How it was run: as §1
binder,measurement,setting,value
B1,glycan array binding signal (z-score),[1],-0.29
same,glycan array binding signal (z-score),[2],-0.254
same,glycan array binding signal (z-score),[3],3.54
same,glycan array binding signal (z-score),[4],5.19
same,glycan array binding signal (z-score),[5],-0.381
same,glycan array binding signal (z-score),[6],-0.234
same,glycan array binding signal (z-score),[7],-0.187
same,glycan array binding signal (z-score),[8],-0.273
same,glycan array binding signal (z-score),[9],-0.307
same,glycan array binding signal (z-score),[10],5.57
same,glycan array binding signal (z-score),[11],-0.295
same,glycan array binding signal (z-score),[12],-0.289
same,glycan array binding signal (z-score),[13],-0.148
same,glycan array binding signal (z-score),[14],-0.321
same,glycan array binding signal (z-score),[15],-0.271
same,glycan array binding signal (z-score),[16],-0.332
same,glycan array binding signal (z-score),[17],-0.39
same,glycan array binding signal (z-score),[18],3.74
same,glycan array binding signal (z-score),[19],1.64
same,glycan array binding signal (z-score),[20],3.52
same,glycan array binding signal (z-score),[21],-0.163
same,glycan array binding signal (z-score),[22],-0.289
same,glycan array binding signal (z-score),[23],-0.387
same,glycan array binding signal (z-score),[24],-0.295
